Screen size: about 410,000 compounds; about 5,000 (1.2%) were called active. A call without a number means that no potency is given here. Not shown: some 13% with an inconclusive outcome. Calls follow the shape of the dose curve; as a rule, active = well fitted inhibition curve with a large enough effect; inconclusive = small, poorly fitted or top-dose-only effect; inactive = no such curve, though single readings can be large or run the other way. The sample as a whole holds a higher share of actives than the screen did.
assay: qHTS for Inhibitors of TGF-b; conditions: HepG2 CAGA-GFP TGF-b/SMAD3 reporter, GFP fluorescence, 18 h, TGF-beta stimulated, 500 pg/mL final; series mostly up to 46.1 µM; also: nearly all actives have a fitted effect of over 65% in size
Text: TGF-b is a main component in the TGF-b signaling pathway which plays diverse roles in cellular and development pathways. TGF-b is the mediated by the transcription factors Smads. Although the Smad-dependent pathway is the primary canonical TGF-b signaling node, TGF-b1 can also activate alternative signaling pathways, including those involving MAPK (ERK, JNK and p38). This interaction may mediate or enhance Smad-dependent responses, or can exert Smad-independent effects. The complexity of this signaling cascade allows the TGF-b superfamily to perform unique, overlapping or redundant functions. We believe that targeting the TGF-beta pathway at the Smad-transcription factor level may eliminate the consequences of disrupting the entire pathway and offer specificity without affecting other signaling pathways. Smad3 is the primary transducer of TGF-b's signals and Smad3 regulates many functions attributed to TGF-b signaling. We hypothesize that Smad3 inhibitors will selectively eliminate Smad3-specific TGF-beta signals without undesired off-target effects. We aim to identify Smad3-small molecule antagonists using a quantitative high throughput screening (qHTS) approach.
A high-throughput assay was developed to screen the NIH Molecular Libraries Small Molecule Repository (MLSMR). This is a cell based assay, where TGF-b is tagged with GFP. A counterscreen is run that looks at cytotoxicity (please see summary AID).
MH087449NIH Chemical Genomics Center [NCGC]
NIH Molecular Libraries Probe Centers Network [MLPCN]
Assay Submitter (PI): Sushil Rane, National Institute of […]
Suspensions of trypsinized HEPG2 CAGA-GFP cells were dispensed into white, tissue culture-treated, solid 1536-well plates at 5uL/well (1000 cells/well final concentration) in DMEM medium supplemented with 1% FBS. Plates were incubated at 37 degrees C for 2 hours, after which 23 nL of compounds or DMSO were delivered to each well using a pin tool. One uL of recombinant TGF-beta in DMEM (1% FBS) was then dispensed (500 pg/mL final concentration), and plates were incubated at 37 degrees C for 18 hours. The plates were measured on an Acumen eX3 Explorer plate reader for GFP fluorescence (ex488/em500-530). GFP values were calculated by determining the mean GFP fluorescence of individual cells, and compiling these values for each well to determine a total well GFP signal. The %Activity was determined from the corrected fluorescence values. A titration of the known TGF-B inhibitor SB431542 was included to monitor plate performance, while unstimulated HEPG2 (-TGF-B) control wells were used to normalize %Activity of identified inhibitors; unstimulated wells corresponded to 100%Activity (full inhibition), while stimulated cell controls (+DMSO) were used to normalize 0%Activity (no inhibition).
Concentration-response curves were fitted to the signals arising from the resulting fluorescence. The concentration-effect curves were then classified based on curve quality (r2), response magnitude and degree of measured activity, and compounds were subsequently categorized based on their curve class.
Potency is read from the fitted curve at half-maximal effect.

Row | Compound | Potency
1 | CCCCN1C(=O)c2[nH]nc(-c3ccccc3O)c2C1c1cccc(OCc2ccccc2)c1 (centres undefined) | 15.8 µM (active)
2 | COc1cc(C(=O)N2CCN(c3ccc(Nc4ccc(C)cc4)nn3)CC2)cc(OC)c1OC | inactive
3 | O=C(COC(=O)c1ccccc1OCCOc1ccccc1)Nc1cccc(Br)c1 | inactive
4 | COc1cccc(C(=O)CC(=O)C(=O)Nc2ccc([N+](=O)[O-])cc2C)c1 | inactive
5 | Cc1cc(C)cc(OC(C)C(=O)Nc2nc3c(s2)CCCC3)c1 (centres undefined) | inactive
6 | COc1ccc(Cl)cc1NC(=O)C(C)Sc1nc2c(c(=O)[nH]1)CCCC2 (centres undefined) | inactive
7 | CCOC(=O)c1ccccc1NC(=O)c1sc2nc(-c3ccc(F)cc3)cn2c1C | inactive
8 | CC(=O)/C(=N\Nc1ccc(Cl)cc1Cl)Sc1cccc2cccnc12 | 2.82 µM (active)
9 | CCc1ccc(OCCCn2c(CCCNC(=O)C3CCCCC3)nc3ccccc32)cc1 | inactive
10 | CCC(=O)N1c2ccccc2CC1C(=O)N1CCN(c2ccccc2)CC1 (centres undefined) | inactive
11 | O=C(Cc1ccc(Cl)cc1)c1ccccc1 | inactive
12 | CC(C)(C)c1ccc(C(=O)N2CCC(c3nc(-c4ccc(S(=O)(=O)N5CCCC5)cc4)no3)CC2)cc1 | inactive
13 | CCOC(=O)c1c(C)[nH]c(C)c1S(=O)(=O)NCC(=O)NCc1cccc(C)c1 | inactive
14 | COc1ccc(/C=C/C(=O)Nc2ccc(C)cc2)cc1S(=O)(=O)N1CCOCC1 | inactive
15 | CCOc1ccc(-c2n[nH]c3c2C(c2ccccc2OC)N(c2ccc(Br)cc2)C3=O)cc1 (centres undefined) | inactive
16 | O=C(Nc1ccccc1)Oc1cccc2cccnc12 | 8.91 µM (active)
17 | CCCc1cc(C(=O)Nc2ccc(Cl)cn2)cs1 | inactive
18 | CC1(C)C=Cc2c(ccc(C(=O)/C=C/c3ccccc3)c2O)O1 | inactive
19 | CCS(=O)(=O)N1CCc2cc(C(=O)NCc3ccc(C)cc3)ccc21 | inactive
20 | Cc1cccc(NC(=O)Cn2c(=O)n(CCC(C)C)c(=O)c3cccnc32)c1 | inactive
21 | COc1ccc(/C=C/c2noc(-c3ccccc3O)n2)cc1OC | inactive
22 | Cc1ccccc1NCC(=O)N/N=C\c1ccc([N+](=O)[O-])s1 | 11.2 µM (active)
23 | Cc1nc2c(OCC(=O)C(C)(C)C)cccn2c1N(C)Cc1cccs1 | inactive
24 | CCCCCCCCNS(=O)(=O)CCNC1CCCCC1 | 17.8 µM (active)

Row | Compound | Potency
25 | COc1ccc(S(=O)(=O)c2c(Nc3ccc(C)cc3)sc(C(=O)c3ccc(C)cc3)c2N)cc1 | inactive
26 | O=C(NCCCN1CCOCC1)c1cc(-c2ccccc2F)no1 | inactive
27 | Oc1ccc(Cl)cc1C1C=C(c2ccc3c(c2)OCO3)NC(c2ccc(F)c(Br)c2)N1 (centres undefined) | 10 µM (active)
28 | COC(=O)c1cc(Oc2ccc(S(=O)(=O)N3CCOCC3)cc2[N+](=O)[O-])cc(C(=O)OC)c1 | inactive
29 | O=C(Nc1ccc(Cl)cn1)c1ccccc1-c1ccccc1 | inactive
30 | O=C(COC(=O)c1ccc([N+](=O)[O-])o1)NC12CC3CC(CC(C3)C1)C2 | inactive
31 | CC(C)=CC(=O)Nc1nnc(-c2ccc(F)cc2)s1 | inactive
32 | O=C(NCc1cn2ccsc2n1)Nc1cccc(Cl)c1 | inactive
33 | CCc1cnc2c(c1SCC(=O)N1CCC(C)CC1)c(=O)n(C)c(=O)n2C | inactive
34 | CC(C)(C)c1ccc(C(=O)NCC(c2ccc(Cl)cc2)N2CCOCC2)cc1 (centres undefined) | inactive
35 | Cc1ccc(C)c(N2CCN(C(=O)CCc3c(C)nc4c(c3C)c(=O)n(C)c(=O)n4C)CC2)c1 | inactive
36 | O=S1(=O)CC(N2CCC(Cc3ccccc3)CC2)CN1Cc1ccccc1 (centres undefined) | inactive
37 | COc1ccc(C(CCN(Cc2ccc(OC)c(OC)c2)C(=O)CCl)c2ccccc2)cc1 (centres undefined) | 14.1 µM (active)
38 | O=C1c2ccccc2C(=O)N1c1ccc(S(=O)(=O)N2CCOCC2)c2ccccc12 | inactive
39 | Cc1cccc(NS(=O)(=O)c2ccc(-c3cnc(C4CC4)o3)cc2)c1 | 11.2 µM (active)
40 | S=C(Nc1ccc(Br)cc1)NC1CCN(Cc2ccccc2)CC1 | 10 µM (active)
41 | O=C1/C(=C\c2ccc([N+](=O)[O-])cc2)CS(=O)(=O)C/C1=C/c1ccc([N+](=O)[O-])cc1 | 6.31 µM (active)
42 | CCOc1ccc(N2CC(c3nc4ccccc4n3CCOc3ccc(OC)cc3)CC2=O)cc1 (centres undefined) | inactive
43 | CCOC(=O)c1c(C)[nH]c2c1-c1ccccc1C(=O)C2=O | 1.26 µM (active)
44 | O=C(CCSCc1cccc(F)c1)NCc1ccccc1 | inactive
45 | CCCCc1nn2c(=O)cc(COC(=O)c3cccc(NC(=O)COc4ccccc4)c3)nc2s1 | inactive
46 | O=C(C[C@H]1C[C@H](C(=O)N2CCOCC2)[C@@]2(CCC3CCCC3)c3[nH]c4ccc(Cl)cc4c3CCN2C1=O)NCc1ccco1 | inactive
47 | COc1ccccc1C1C(C(=O)N2CCCCC2)=C(C)Nc2nc3ccccc3n21 (centres undefined) | inactive
48 | COc1cccc(-c2n[nH]c3c2C(c2cccc(O)c2)N(C)C3=O)c1 (centres undefined) | inactive

Row | Compound | Potency
49 | O=C(CCc1nc(CN2CCN(S(=O)(=O)c3ccc(F)cc3)CC2)no1)N1CCCCC1 | inactive
50 | Cc1ccc(C)c(CN2C(=O)c3ccccc3S(=O)c3ccc(C(=O)N4CCOCC4)cc32)c1 (centres undefined) | inactive
51 | NC(=O)Nc1ccc(/C=C/c2ccnc3ccccc23)cc1 | inactive
52 | COc1cc(OC)c(NC(=O)N2CC3CCCN3c3ccccc32)cc1Cl (centres undefined) | inactive
53 | CCOc1ccc(N(CC)C(=O)C2CCN(S(=O)(=O)c3cccc4nonc34)CC2)cc1 | inactive
54 | CN1CCN(C2(CNC(=O)COc3ccc(C(C)(C)C)cc3)CCCCC2)CC1 | inactive
55 | CC1CC(C)CN(CCOc2cccc3ccccc23)C1 (centres undefined) | inactive
56 | CC(=O)Nc1c(C)nn(-c2ccccc2)c1N1CCC(C(=O)Nc2cc(Cl)ccc2C)CC1 | inactive
57 | Cc1cccc(OCCSc2nc3ccccc3n2CC(=O)N2CCCCC2)c1C | 12.6 µM (active)
58 | CCCCNC(=O)Cn1c(SCc2cccc(Cl)c2)nc2ccncc21 | inactive
59 | Cc1ccc(NC(=O)c2ccc3[nH]c(C)cc(=O)c3c2)c(C)c1 | inactive
60 | O=C(NC1CCN(Cc2ccccc2)CC1)c1cc(Br)c(Br)[nH]1 | inactive
61 | CCc1ccccc1N1CC(c2nc3ccccc3n2CCCCOc2ccccc2)CC1=O (centres undefined) | inactive
62 | Nc1ccccc1N | inactive
63 | Cc1cccc(C)c1NC(=O)C(Cl)C(=O)c1ccccc1 (centres undefined) | 11.2 µM (active)
64 | COc1ccc(OCC(=O)Nc2cccc(C(=O)OCc3cc(=O)n4nc(C)sc4n3)c2)cc1 | inactive
65 | O=C(Nc1ccc(Br)cn1)c1ccc([N+](=O)[O-])cc1Cl | inactive
66 | CCOCCCNC(=O)c1c(NC(=O)c2nc(SC)ncc2Cl)sc2c1CCCC2 | inactive
67 | CCOC(=O)C1CCN(c2nc3c(S(=O)(=O)c4ccc(CC)cc4)nnn3c3ccc(Cl)cc23)CC1 | inactive
68 | CCOC(=O)N1CCN(c2cc(C)c([N+](=O)[O-])cc2F)CC1 | inactive
69 | COc1ccc(-c2ccc(OC)c(C3C4C=CCC(C)C4C(=O)N3Cc3ccccc3)c2)cc1C (centres undefined) | inactive
70 | Cc1cc(C)cc(-n2c(SCC(=O)NCC3CCCO3)nc3c([nH]c4ccccc43)c2=O)c1 (centres undefined) | inactive
71 | Cc1ccc(-c2noc(CSc3nnc(-c4ccncc4)n3-c3ccc(F)cc3)n2)cc1 | inactive
72 | CCOC(=O)c1cc2c(=O)n3ccccc3nc2n(CCCOC)c1=NC(=O)C(C)(C)Oc1ccc(Cl)cc1 | inactive

Row | Compound | Potency
73 | CCOc1ccc(CC(=O)NC2CCN(Cc3ccccc3)CC2)cc1 | inactive
74 | O=C(Nc1nnc(SCc2c(Cl)cccc2Cl)s1)c1cccc([N+](=O)[O-])c1 | inactive
75 | CCOc1ccc(CCN2C(=S)N([C@@H](CC(C)C)CN3CCC[C@@H]3CN3C(=S)NC[C@@H]3Cc3ccc(O)cc3)C[C@@H]2CC(C)C)cc1 | 10 µM (active)
76 | O=C(Nc1ccccc1Cl)N1CCC(CN2CCCCC2)CC1 | inactive
77 | O=C(Nc1cc(C(F)(F)F)ccc1Cl)c1ccc2c(c1)CCN2S(=O)(=O)c1ccccc1 | inactive
78 | CCc1cc2c(cc3c(=O)n(CC(=O)NCCc4ccc(OC)c(OC)c4)ncn32)s1 | inactive
79 | COC(c1ccccc1)(c1ccccc1)C(Oc1nc(C)cc(C)n1)C(=O)O (centres undefined) | inactive
80 | CCc1ccc(C(CNc2nc(C(F)(F)F)nc3ccccc23)N(C)C)cc1 (centres undefined) | 11.2 µM (active)
81 | CCOC(=O)C1=C(c2ccccc2)Nc2ncnn2C1c1ccc(Cl)cc1 (centres undefined) | inactive
82 | Brc1ccc2nc(-c3ccccc3)c(Cc3ccccc3)n2c1 | 12.6 µM (active)
83 | Cc1cccc(NC(=O)CCn2c(=O)oc3ccccc32)c1 | inactive
84 | Clc1cccc(N=C2NN=C(c3ccc4c(c3)OCCO4)CS2)c1 | 10 µM (active)
85 | COC(=O)c1ccc2nc(-c3ccc(Cl)cc3)c(Cc3cccc(F)c3)n2c1 | inactive
86 | COc1ccc(-c2onc(C)c2C)cc1S(=O)(=O)NCc1cccs1 | inactive
87 | CCCCNc1ccc(-c2nc(-c3ccncc3)no2)cc1[N+](=O)[O-] | inactive
88 | O=C(NC1=CC(=O)c2ccccc2C1=O)c1ccccc1 | 10 µM (active)
89 | Cc1noc(C)c1S(=O)(=O)Nc1cc(C(F)(F)F)ccc1N1CCOCC1 | inactive
90 | Cc1nnc(N2CCC(C(=O)Nc3ccc(F)cc3)CC2)c2nn(-c3ccc(Cl)cc3)c(C)c12 | 10 µM (active)
91 | CC(C)C[C@H]1CNC(=S)N1C[C@H]1CCCN1C[C@H](Cc1ccc(O)cc1)N1C[C@H](Cc2ccc(O)cc2)N(CC2CCCCC2)C1=S | 15.8 µM (active)
92 | COc1ccc(N2C(=O)CSC23C(=O)N(Cc2cccc(F)c2)c2ccccc23)cc1Cl (centres undefined) | inactive
93 | Cc1cc(C)nc(SC(C)C(=O)N/N=C/c2cccs2)n1 (centres undefined) | inactive
94 | COc1cc(NC(=O)c2cncc(-c3ccc(C#N)cc3)c2)cc(C(=O)Nc2cccc(C(F)(F)F)c2)c1 | inactive

From PubChem BioAssay AID588855 (National Center for Advancing Translational Sciences (NCATS), 2011)
